Only some compounds are listed: those with a hit (about 3% of all), similar ones and a draw of the others.
PPC-1+TRAIL kill – PPC-1 cancer cell killing with TRAIL present | 220,000 compounds, 0.41% hits | AID 1443 | cell killing (% activity), % at 4 µM or 5 µM | PPC-1 cells + TRAIL, ATPLite viability luminescence;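 active = cell killing above 50% in the first pass at 4 µM, then a duplicate retest at 5 µM averaging 50% or more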;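 note: plate controls were cells with TRAIL plus DMSO for no effect and medium-only wells lacking cells for full effect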
SENP7 block – blocks the human protease SENP7; 330,000 compounds, 1.5% hits; Q9BQF6; recombinant SENP7, Z-RLRGG-aminoluciferin luminescence, 40 min; inhibition, % at 5 µM;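 active = inhibition above about 50% at the single test dose, limit read from the data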;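 note: plate controls were DMSO with enzyme for no effect and no enzyme buffer wells for full effect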
Target sequence (Q9BQF6 706-1050 limits assumed): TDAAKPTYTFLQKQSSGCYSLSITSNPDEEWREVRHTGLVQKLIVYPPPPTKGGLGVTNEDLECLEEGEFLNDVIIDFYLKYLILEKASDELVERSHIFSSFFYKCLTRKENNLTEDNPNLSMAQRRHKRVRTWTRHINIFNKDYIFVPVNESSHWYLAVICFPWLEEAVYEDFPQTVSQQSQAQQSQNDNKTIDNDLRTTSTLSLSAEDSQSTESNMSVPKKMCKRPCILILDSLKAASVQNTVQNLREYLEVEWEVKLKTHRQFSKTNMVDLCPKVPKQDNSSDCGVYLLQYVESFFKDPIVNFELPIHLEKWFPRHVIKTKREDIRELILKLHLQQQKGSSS
SENP8 block-1 – blocks human SENP8 cleavage of Nedd8 substrate. Q96LD8. recombinant SENP8, Nedd8 substrate fluorescence. inhibition, % at 20 µM. 360,000 compounds, 0.64% hits; in the data active = inhibition mostly above about 40%, no sharp cut-off; inactive = mostly below about 27%
Target sequence (Q96LD8 whole entry, looked up): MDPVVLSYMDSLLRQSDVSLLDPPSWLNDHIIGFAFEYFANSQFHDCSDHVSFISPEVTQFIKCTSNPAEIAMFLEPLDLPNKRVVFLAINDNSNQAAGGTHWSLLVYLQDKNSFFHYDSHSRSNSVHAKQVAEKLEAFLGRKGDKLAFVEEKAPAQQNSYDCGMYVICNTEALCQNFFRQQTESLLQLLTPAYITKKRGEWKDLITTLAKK
SENP6 inh – SENP6 protease inhibition. Q9GZR1. Recombinant SENP6 catalytic domain, aminoluciferin luminescence. inhibition, % at 10 µM. 330,000 compounds, 1.8% hits. AID 2599;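 active = inhibition above about 50% at the single tested dose, limit read from the data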;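 note: plate controls were DMSO wells with enzyme for no effect and DMSO wells lacking enzyme for full effect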
SENP8 block-2 – SENP8 protease inhibition; Q96LD8; purified SENP8, Z-RLRGG-aminoluciferin cleavage, luminescence; inhibition, % at 10 µM; 330,000 compounds, 1.2% hits; AID 2540; in the data active = inhibition above about 50%
C8 TRAIL sens – caspase-8 TRAIL sensitization; NB7+C8 cells + TRAIL, ATPlite viability luminescence; inhibition (viability loss, TRAIL sensitization), % at 10 µM; 360,000 compounds, 1% hits;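 active = compounds causing at least 50% loss of cell viability in the single-dose screen, relative to plate controls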
SENP8 inh conf – confirmation of human SENP8 protease inhibitors; shares compounds with SENP8 block-1; purified SENP8, Nedd8-AMC/pro-Nedd8 cleavage fluorescence, 30 min; inhibition, % at 25 µM; 1,400 compounds, 15% hits; AID 624319; in the data active = inhibition mostly above about 39%, no sharp cut-off; inactive = mostly below about 34%
Starred values were filed as active, the others as inactive; . = no result shown.

SMILES	PPC-1+TRAIL kill	SENP7 block	SENP8 block-1	SENP6 inh	SENP8 block-2	C8 TRAIL sens	SENP8 inh conf
CC1=NN(c2ccccc2)C(=O)C1C=Nc1ccc(N(C)C)cc1 (stereo unspecified)	5.4	-6.7	16.6*	-4.3	-8.5	20.9	13.8
O=C(Nc1ccc(N2CCN(C(=O)c3ccccc3)CC2)cc1)c1ccc([N+](=O)[O-])o1	36.9	.	51.3*	.	.	70.4*	31.2
Cc1ccc(S(=O)(=O)N2CCOCC2)cc1C(=O)NC1=NCCS1	.	-6.6	0.0	-12.9	4.7	-10.1	.
CC(=O)Nc1ccc(NC(=O)C2CC(=O)N(Cc3ccco3)C2)cc1 (stereo unspecified)	.	1.8	5.8	0.1	3.4	12.7	.
O=C(C1CCN(S(=O)(=O)c2ccc(Cl)cc2)CC1)N1CCN(c2ccccn2)CC1	.	-1.4	-28.9	0.2	-10.3	-10.2	.
CC(C)=CCC/C(C)=C/COc1c2occc2cc2ccc(=O)oc12	.	-13.8	57.4*	-12.7	-12.2	-2.2	6.8
CS(=O)(=O)N(CC(=O)NCC1CCCO1)c1ccc(F)c(Cl)c1 (stereo unspecified)	3.0	-12.3	51.2*	-9.3	-6.3	-2.1	7.2
COc1ccc(NC(=O)Nc2ccc(N3CCOCC3)c3nonc23)c(OC)c1	5.1	7.6	44.0*	14.0	11.0	2.7	11.0
CCCCCC/C=N/Nc1nnc(Cc2ccc(OC)c(OC)c2)c(=O)[nH]1	.	-0.8	-5.8	-20.8	4.1	-19.1	.
O=C(O)/C=C/C(=O)Nc1ccc(O)cc1	3.2	-3.8	80.9*	-10.1	-4.3	-14.8	31.3
O=[N+]([O-])c1ccc(C=NNC(=S)NN=Cc2ccc([N+](=O)[O-])cc2)cc1	.	.	70.1*	.	.	9.1	13.2
CN(C)c1cccc2c1c(NC(=O)c1ccc(F)cc1)nn2C	-2.2	7.7	55.4*	-0.2	8.3	-4.8	14.6
Cc1[nH]cnc1CN1CCc2c(c3ccccc3n2C)C1=O	.	17.0	83.8*	21.1	11.8	-4.7	76.3*
COc1ccc(NC(=O)c2cccc3c2C(=O)c2ccc(-c4cnc(OC)nc4)cc2S3(=O)=O)cc1	.	1.6	1.6	2.7	-17.0	-3.1	.
CC(=O)c1ccc(S(=O)(=O)N(C)CC(=O)Nc2ccc(C)cc2)cc1	.	7.6	5.4	12.2	-9.7	2.2	.
CC(C)[C@@H](C(=O)NC1CC1)N1C(=O)N2CCc3c([nH]c4ccccc34)[C@@]2(C)C1=O	.	-2.2	51.1*	-0.4	1.3	-8.7	6.5
CN1C2=CC=CC=CC2=[N+](C)C12C=CC(=[N+]([O-])[O-])C=C2[N+](=O)[O-] (stereo unspecified)	-21.2	12.6	53.4*	15.9	4.1	-2.0	25.6
CN1CCC(N(C)C(=O)c2ccc(Cl)c(S(=O)(=O)N3CCOCC3)c2)CC1	.	0.6	8.8	-3.7	-2.6	4.7	.
O=C(NCc1csc(-c2cccs2)n1)c1ccccc1	11.8	3.1	-137.3	-13.8	-8.5	-11.2	.
CC(=O)Nc1cccc(NC(=O)Cc2ccc3ccccc3c2)c1	.	-12.9	6.9	-18.6	-10.0	-20.7	.
CCOCCCNC(=O)CCn1nc(-c2ccc(Cl)cc2)ccc1=O	.	-3.0	5.7	-32.6	-7.8	-14.3	.
Cc1cccc(NC(=O)C(C)Sc2ncnc3sccc23)c1 (stereo unspecified)	.	.	4.8	.	.	-12.6	.
Cc1ccc(/C=N/NC(=O)c2ccncc2)cc1	.	-13.6	25.5	-18.6	-12.2	0.5	.
COC(=O)N/N=C1/C/C(=N\NC(=O)OC)c2ccccc21	9.3	15.3	80.7*	15.9	17.5	-10.4	96.2*
Cc1ccccc1C(=O)N1CCN(c2ccc(NC(=O)c3ccc([N+](=O)[O-])o3)cc2)CC1	.	9.3	39.2*	-6.8	5.5	71.4*	7.1
SMILES	PPC-1+TRAIL kill	SENP7 block	SENP8 block-1	SENP6 inh	SENP8 block-2	C8 TRAIL sens	SENP8 inh conf
Cc1ccc(C(=O)NC(=S)N2CCCCCC2)cc1	.	6.7	12.3	-1.9	0.3	11.6	.
O=C(NC1CCCCC1)C(c1ccnc2ccccc12)N1CCc2ccccc2C1 (stereo unspecified)	.	.	51.1*	.	.	1.5	91.1*
CCOC(=O)/C(=C\c1ccc([N+](=O)[O-])o1)NC(=O)c1ccccc1	5.1	9.7	41.9*	-16.4	-3.7	14.0	22.1
CC(C)N1C(=O)CCC1C(=O)N1CCCc2ccccc21 (stereo unspecified)	-19.3	-2.9	40.8*	0.9	-0.8	9.6	67.0*
CN(C)C1(CN=Cc2cc(Cl)cc([N+](=O)[O-])c2O)CCCCC1	.	3.3	40.3*	24.5	1.1	5.2	24.2
CC1=NN(c2ccc(C)cc2C)C(=O)C1C(c1ccccc1O)C1C(=O)N(c2ccc(C)cc2C)N=C1C (stereo unspecified)	-8.4	26.9	58.2*	43.8	14.6	-3.2	57.4*
COC(=O)CCCC1=CC2=CC(=O)C(C)(OC(=O)c3cccs3)C(=O)C2=CN1CCc1ccccn1 (stereo unspecified)	3.0	-7.7	40.0*	7.6	-5.4	2.3	59.8*
Cc1ccc(/C=N/Nc2cn[nH]c(=O)n2)o1	5.7	0.6	19.2	-14.6	1.2	-11.3	.
Cc1[nH]n(-c2ccc([N+](=O)[O-])cc2)c(=O)c1C=NCCc1c(C)[nH]c2ccccc12	-11.5	13.6	42.3*	7.3	9.4	4.1	-9.9
CN(C)c1cccc2c1c(NC(=O)Nc1ccccc1)nn2C	6.1	12.0	-92.7	24.1	7.2	-35.4	.
CSCCC(NS(=O)(=O)c1ccccc1)C(=O)Nc1nccs1 (stereo unspecified)	.	-0.9	-0.3	4.6	-3.2	-0.6	.
CCOC(=O)C1CCN(S(=O)(=O)c2ccc(-c3cc(C(F)(F)F)n(C)n3)s2)CC1	-1.2	-0.5	51.7*	-9.3	-1.6	9.8	35.3
Cc1ccc2sc(NNC(=O)c3cc(=O)c4ccccc4o3)nc2c1C	10.8	19.0	66.3*	95.8*	93.5*	-17.5	24.7
CC1=NCCN1CCNC(=O)Nc1ccc(F)cc1	-5.2	-5.0	40.7*	-4.3	8.9	3.6	-0.7
Cc1ccc(NC(=O)CCOc2ccccc2C)cc1C	.	0.8	8.3	-7.1	-3.4	-17.3	.
CN(C(=S)Nc1ccc(Oc2ccccc2)cc1)c1ccc(O)cc1	39.1	.	46.5*	.	.	4.4	15.1
N#CC(C#N)=Cc1ccc(NC(=O)c2ccc(Br)cc2)cc1	20.8	-1.1	-9.0	7.6	1.3	12.8	.

Source: PubChem BioAssay (Sanford-Burnham Center for Chemical Genomics)
